# A selection: hits, their analogues and other compounds. The true share with any hit is near 1.8%.
# NPR1 activator – GC-A stimulated cGMP production enhancers – HEK293 GC-A cells, cGMP TR-FRET, EC30 ANP, primary screen; 0% at EC30 ANP, 100% saturating ANP; activation, % at 10 µM; AID 1671463, 2021; 370,000 tested, 0.14% active; in the data active = activation above about 40%
# Myeloid diff 2 – induction of myeloid progenitor differentiation, primary screen, cell-based, flow cytometry, MLPCN library. calls only at 10 µM. 360,000 tested, 1% active. ER-HoxA9 myeloid progenitors, lysozyme-GFP differentiation;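 active = normalized GFP-positive differentiation at or above the plate's own cutoff, the solvent-only control mean plus 3 SD; inconclusive = no clear call, values can overlap the other calls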;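 also: cells exposed to compound for four days before flow analysis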
# GC-B act – human GC-B receptor activators, primary screen, HEK293 GC-B cells, cGMP TR-FRET, EC30 CNP; 0% at EC30 CNP, 100% saturating CNP; activation, % at 10 µM; 370,000 tested, 0.11% active; AID 1920062, 2024;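 active = activation at 10 µM reaching about 35% in either raw or pattern-adjusted values, limit read from the data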
# Target sequence (P20594 whole entry, looked up): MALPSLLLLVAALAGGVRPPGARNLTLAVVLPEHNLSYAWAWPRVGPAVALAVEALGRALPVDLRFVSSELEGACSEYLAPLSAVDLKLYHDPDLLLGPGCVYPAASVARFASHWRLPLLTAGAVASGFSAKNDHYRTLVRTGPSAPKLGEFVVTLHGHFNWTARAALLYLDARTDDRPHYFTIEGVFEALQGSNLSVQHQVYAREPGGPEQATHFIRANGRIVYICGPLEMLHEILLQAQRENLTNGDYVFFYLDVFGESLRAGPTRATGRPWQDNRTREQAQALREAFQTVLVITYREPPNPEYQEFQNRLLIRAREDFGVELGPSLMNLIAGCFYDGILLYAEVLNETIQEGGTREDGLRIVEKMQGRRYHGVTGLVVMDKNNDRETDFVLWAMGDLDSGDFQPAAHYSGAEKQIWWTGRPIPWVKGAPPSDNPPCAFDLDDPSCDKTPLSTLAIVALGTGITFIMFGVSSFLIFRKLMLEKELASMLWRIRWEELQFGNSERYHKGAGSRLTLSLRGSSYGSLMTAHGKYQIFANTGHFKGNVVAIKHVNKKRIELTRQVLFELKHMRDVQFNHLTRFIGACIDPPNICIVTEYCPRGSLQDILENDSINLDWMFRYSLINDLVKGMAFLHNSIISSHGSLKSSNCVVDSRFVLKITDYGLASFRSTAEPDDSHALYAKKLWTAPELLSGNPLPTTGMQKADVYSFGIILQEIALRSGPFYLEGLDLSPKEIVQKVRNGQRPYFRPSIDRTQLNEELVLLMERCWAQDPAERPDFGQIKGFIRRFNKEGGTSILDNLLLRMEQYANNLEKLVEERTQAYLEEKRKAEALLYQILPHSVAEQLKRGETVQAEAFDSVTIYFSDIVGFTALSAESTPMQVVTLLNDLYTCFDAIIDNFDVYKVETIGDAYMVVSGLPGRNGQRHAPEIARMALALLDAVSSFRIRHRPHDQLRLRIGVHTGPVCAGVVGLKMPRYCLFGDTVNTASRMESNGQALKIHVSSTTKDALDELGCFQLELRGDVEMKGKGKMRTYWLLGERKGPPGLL
# Granule exo inh – LAMP-1 surface exposure blockers, TALL-104 cells – cell-based, flow cytometry, MLPCN library, primary screen | inhibition, % at 10 µM | TALL-104 LAMP-1 surface exposure; cells stimulated with thapsigargin and PMA | 360,000 tested, 0.66% active;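 active = inhibition above about 55%, limit read from the data; inconclusive = no clear call, values can overlap the other calls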
# Myeloid diff CP1 – inducers of myeloid progenitor differentiation, confirmation, cell-based, GFP/Mac1 flow cytometry, cherry pick 01 | shares compounds with Myeloid diff 2 | ER-HoxA9 myeloid progenitors, GFP/Mac1 double-positive flow | calls only | 2,300 tested, 2% active | AID 651706, 2012;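 active = share of green or green-and-red cells above 9 and 9% in run 1 or 4 and 3% in run 2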
# GFP autofluor – compound fluorescence in myeloid differentiation counter-screen; shares compounds with Myeloid diff 2; ER-HoxA9 myeloid progenitors, no estrogen, GFP autofluorescence flow cytometry; vehicle wells 0%, positive control 100%; AID 651707; fluorescence response, % (test concentration not listed); 2,300 tested, 7.4% active;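 active = over 5% cells positive for green fluorescent reporter, or over 2% positive for both it and APC stain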
# Calls only; . = inactive; ? = inconclusive; / = no result shown; + = active, no number.
SMILES,NPR1 activator,Myeloid diff 2,GC-B act,Granule exo inh,Myeloid diff CP1,GFP autofluor
O=C1c2c(-c3ccc(Br)cc3)noc2CCN1Cc1cn(Cc2ccccc2)nn1,.,.,.,.,/,/
CCOC(=O)c1c(NC(C)=O)sc2c1CCN(Cc1ccccc1)C2,.,.,.,.,/,/
COC(=O)/C(=C/Nc1ccccc1)[N+](=O)[O-],.,/,.,.,.,.
CC(C)=CCOc1ccc2c(C)c(CCC(=O)N3C[C@H]4C[C@@H](C3)c3cccc(=O)n3C4)c(=O)oc2c1C,.,.,.,.,/,/
COc1ccc(Br)cc1/C=N/Nc1cccc(C(=O)O)c1,.,.,.,.,/,/
CCOC(=O)c1cnc(SCc2nc(N)nc(Nc3ccc(C)cc3)n2)nc1N,.,.,.,.,.,.
Cc1ccc(-c2cc(C(=O)NN=C3CCCC3)c3ccccc3n2)cc1,.,.,.,.,.,.
Cc1cccc(Cl)c1OCCCCn1ccnc1,.,+,.,.,.,.
O=C(Nc1ccc(F)cc1)c1cccc(N2C(=O)C3C4C=CC(C4)C3C2=O)c1 (stereo not given),.,+,.,.,.,.
O=C(NCCC(F)(F)F)C1Cc2c(-c3ccc(Cl)cc3)ccnc2O1 (stereo not given),.,.,.,.,/,/
CCN1C(=O)[C@H]2[C@H]3CN=C(SCc4ccccc4)N3[C@@](Cc3ccccc3)(C(=O)OC)[C@H]2C1=O,.,.,.,.,.,.
N#CC(C#N)=c1ccc2c(c1)N1C(c3ccccc3)=CC(c3ccccc3)C3CCCCC31N=2 (stereo not given),.,+,.,.,.,.
Cc1ccc(CNC(=O)C(=O)NCC2OCCN2C(=O)c2cccs2)cc1 (stereo not given),.,+,.,.,.,.
COc1ccc(-c2cc(NC(=O)Cc3c[nH]c4ccccc34)ccc2Nc2cccnc2)c(OC)c1,.,/,.,/,/,/
CCc1cccc(CC)c1NC(=O)NC1CCCCC1,.,+,.,.,.,.
CCOc1ccc2nc(S(=O)(=O)NC(=O)C3(C)CCN3C(=O)c3c(C)noc3C)sc2c1 (stereo not given),.,.,.,.,/,/
O=C(C1CCCCC1)n1ccc2ccc(-c3ccc4ccn(Cc5ccccc5)c4c3)cc21,.,/,.,/,/,/
COc1ccccc1-c1cccc([C@@H]2C[C@H]3[C@H](CON3C)CN2S(=O)(=O)c2ccccc2C)c1,.,.,.,.,/,/
CC1(C)c2[nH]c3ccccc3c2C[C@@H]2C(=O)N(c3cc(F)ccc3F)C(=O)N21,.,.,.,.,/,/
CC[C@@]1(C(=O)OC)N[C@H](CN(C)C(=O)C2CCCCC2)[C@@H]2C(=O)N(C)C(=O)[C@@H]21,.,.,.,.,.,.
COc1c2ccoc2c(OC[C@@H](O)C(C)(C)OC)c2oc(=O)ccc12,.,.,.,.,/,/
O=C(CSc1nc2sc3c(c2c(=O)n1-c1ccc(Cl)cc1)CCC3)Nc1ccc(C(=O)O)cc1,.,/,.,/,/,/
O=C(NCc1ccccc1)C(=O)NCC1OCCN1C(=O)c1cccs1 (stereo not given),.,.,.,.,/,/
CCCn1c(SCC(=O)Nc2cccc(F)c2)nc(O)cc1=O,.,.,.,.,/,/
CCOC(=O)c1cnc(SCc2nc(N)nc(Nc3ccc(F)cc3)n2)nc1N,.,.,.,.,/,/
SMILES,NPR1 activator,Myeloid diff 2,GC-B act,Granule exo inh,Myeloid diff CP1,GFP autofluor
CCCC1=[N+](CC(=O)c2ccccc2)CCn2c(C)ccc21,.,+,.,.,.,.
O=C1c2ccccc2NC(c2ccccc2)N1Cc1ccco1 (stereo not given),.,.,.,.,/,/
O=C(NCc1ccc2c(c1)OCO2)C1CCN(c2ncccn2)CC1,.,.,.,.,.,.
CC1=NN(c2ccccc2)C(=O)C1C=Nc1ccccc1O (stereo not given),.,+,.,.,.,.
CC/C(C)=N/Nc1ccc(S(=O)(=O)N2CCCC2)cc1[N+](=O)[O-],.,+,.,.,.,.
CC(C)(C)c1ccc(-c2nnc3n2N=C(c2ccc(Cl)cc2)CS3)cc1,.,/,.,/,/,/
COCCn1c(SCc2cccc([N+](=O)[O-])c2)nc2ccccc2c1=O,.,.,.,.,/,/
CCCCNS(=O)(=O)CC1NCc2cc(OC)ccc21 (stereo not given),.,/,.,/,/,/
Clc1cccc(OCc2nc(-c3ccncc3)n[nH]2)c1,.,.,.,.,.,.
COc1cccc(C=NNC(=O)CSc2nc3ccccc3[nH]2)c1O,.,/,.,/,/,/
COc1ccc(N=Cc2nc(-c3ccccc3)oc2OC(C)=O)cc1,.,.,.,.,/,/
CCOc1ccccc1C(C(=O)NCCOC)N(CCOC)C(=O)Cn1nnc2ccccc21 (stereo not given),.,.,.,.,.,.
COc1ccc(Cn2c(C3CC3)nc3ccc(NC(C)=O)cc3c2=O)cc1,.,+,.,.,.,.
CN(Cc1cnc2nc(N)nc(N)c2n1)c1ccc(C(=O)NC(CCC(=O)O)C(=O)O)c2ccccc12 (stereo not given),.,/,.,.,/,/
COc1ccc(NC(=O)COC(=O)c2ccc(S(=O)(=O)N3CCCCC3)cc2)c(OC)c1,.,.,.,.,/,/
COc1ccccc1C(=O)NC1CCCCN(Cc2ccc(OC(F)(F)F)cc2)C1=O (stereo not given),.,/,.,/,/,/
Oc1ccccc1N=Cc1ccc[nH]1,.,+,.,.,.,.
Nc1cccn2c(-c3ccc(Cl)cc3)cnc12,.,+,.,.,.,.
CC(C)(C)OC(=O)N1CC2(CCCCC2)CC1Cc1ccc(C(F)(F)F)cc1 (stereo not given),.,.,.,.,.,.
COc1ccc(CC(=O)Nc2nc(-c3cc(OC)ccc3OC)cs2)cc1,.,.,.,.,/,/
Cc1ccccc1NC(=O)COC(=O)c1ccc(S(C)(=O)=O)c([N+](=O)[O-])c1,.,.,.,.,/,/
CCN(CC)c1nc(-c2ccccc2)nc2ccccc12,.,.,.,.,/,/
O=C(O)C1CCCCC1C(=O)Nc1cccc(C(=O)N2CCCCC2)c1 (stereo not given),.,+,.,.,.,.
COc1cccc(Oc2c(C)oc3c(CN4CCCC4)c(O)ccc3c2=O)c1,.,.,.,.,.,.
Cc1ccc(S(=O)(=O)NCCC(=O)N2CCN(Cc3ccccc3)CC2)cc1,.,+,.,.,.,.
O=C(OCc1cn(Cc2c(F)cccc2F)nn1)N1CCOCC1,.,/,.,/,/,/
CCN1C(=O)[C@H]2[C@@H](c3ccc(C(F)(F)F)cc3)N[C@]3(CCCN(CC4CCCCC4)C3=O)[C@H]2C1=O,.,+,.,.,.,.
CC(C(=O)NNS(=O)(=O)c1cccc(C(F)(F)F)c1)n1nnc(N2CCOCC2)n1 (stereo not given),.,+,.,.,.,.

# Screening data deposited in PubChem BioAssay by several laboratories.
